This assay concerns VDR:RXRa (NR concentration 270 nM, RXRa partner concentration 90 nM). Kind of assay: PBM binding z-score (relative to random genomic background probes); higher = stronger binding; sequences stand for … in GC…GCGATTGACAGCGTAGAATGAAGG
How it is done: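 Protein-binding microarray (Agilent 4x180K custom design, double-stranded 60-nt probes: 5' GC cap, 34-nt variable region, 24-nt constant primer region; full probe sequence given). Purified or IVT nuclear receptor:RXRα heterodimers (3:1 NR:RXRα, mostly 270:90 nM) or homodimers were incubated for 1 h in PBS with 2% milk and no ligand, then detected with Alexa488 antibodies. Fluorescence from o1-orientation probes (~5 replicates averaged) was converted to z-scores against 500 random hg19 background probes. Variable regions are seed direct-repeat (DR0–DR5) sites, all their single-nucleotide variants and half-site ablations.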
CCTTACGGGTCACGAGGTTATAGGACGACGAGCG came in with a PBM binding z-score of 4.9.
In the case of ACTAGCATGCCAAGGGTCACTCAAGATTAGTCCG it was 2.93; in that of ATCGAAAGGCCGTGAGGTGAGTATACAGAAAGGC, -0.0584; in that of GCAGACATGTGAAACGCAGGTAACTCAGGGTGGC, -0.478.
For TAGCCTAGGTCATTCAGGGGCCAATATAGAAAGC, the PBM binding z-score amounted to 3.77.
As to TGTCAAAGTTCAAAGGTAACATAAGTATCCACAC, the PBM binding z-score is 5.14.
CCAACTAGGTCACAGAGGTCAAAGTCCGTGCGTA yielded a PBM binding z-score of 7.88.
CCGATTGGGGCAAGGTTACCATAACGCACAGCCA registered a PBM binding z-score of 0.0829.
In the case of CGTCCTAGGTCATAGGAGGTCAGTGAAGACAGAT, the PBM binding z-score came out at 5.59.
Sequence TCTCGGAGTACACGAAAGGTCAGAGCTCGACATC had a PBM binding z-score of 3.41.
AGTCAAAGTCCATCTAGGTAACGTAAGATATGCT came in with a PBM binding z-score of 0.131.
TCTTGTAGATCAACAGGAGGTTAAGAACGATCGA showed a PBM binding z-score of 0.419.
Take CATACAGGGTCAGCTACGCCAGAGTAGGGACGGC: the PBM binding z-score was determined as 2.74.
Turning to CATACAGGGTCACCTAGGCCAGAGTAGGGACGGC, the PBM binding z-score stood at 5.14.
Sequence CCAGACAGGTGAGAAGGTAACCCAGCCTCGATTA came in with a PBM binding z-score of -0.04.
TCATGTAGGTAAATGCTAGGTGAAAGTCCGATCT returned a PBM binding z-score of 0.587.
CGAACTAGGTTATTGACAGGACAGTGAATAGTAA registered a PBM binding z-score of 0.204.
On to AGAGTGAGGTTAAGATCAGGGAAACAGAATACAT, for which the PBM binding z-score was determined as 1.62.
CCTACTGGGCGAAAGGTCATTGATTCCAATGCTC came in with a PBM binding z-score of 4.43.
In the case of AGAACGAGGGCAATGAGTTGATAGGACGGGTGGC, the PBM binding z-score was 5.22.
ATCTCTAGGTAACCAAGTTCAGAGAATGCCGAAC came in with a PBM binding z-score of 4.26.
For GCTTGTAGATCAAGGTTAAAAAAGACTAAGCTAA, the PBM binding z-score amounted to 0.328.
ATCGAAAGGTCGCGAGGTGAGTATACAGAAAGGC came in with a PBM binding z-score of 3.53.
In the case of CGAACTAGGTCATTGACAGGATAGTGAATAGTAA, the PBM binding z-score is 1.64.
Sequence CCTCCTAGGTCAATGGTCAGCTAAAGCAGCTCGC returned a PBM binding z-score of 1.29.
The result for ACTAGCAGGCCAAGGGTCTCTCAAGATTAGTCCG reads -0.657; that for ACTAGCAGGCCAAGGGCCACTCAAGATTAGTCCG, -0.798; that for TCGAGTAGGTTACCATTGGGGCATTCAGCTTTCT, 0.0183.
Take CGAACCAGGTCAAGGACAGTGAATCTCCGCACGC: the PBM binding z-score was determined as 2.22.
Sequence TAGCCTAGGTCAGATCGGGCCCGTATACGCTATA showed a PBM binding z-score of 0.22.
TAGCCTAGGTAATTCAGGGGCCAGTATAGAAAGC had a PBM binding z-score of -0.417.
ATCTCTAGGTAACAAGTTCAGGGAAAGAGAGGAC: the PBM binding z-score is 2.25.
With CGAACGAGGGGATGAGTTGATAGCAAATGCCGAT, the PBM binding z-score was -0.189.
As to CAAACTAGGTCAAGGTCAAGGTCGGTTTGTGCCA, the PBM binding z-score came to 5.24.
The sequence TATTGTAGATCAGCAGGTTAAGAAAGCTGGCCAA registered a PBM binding z-score of 0.112.
CAAACTAGGTCTAAGGTCAAAGTCGAGCCAACCA came in with a PBM binding z-score of 4.26.
The result for CCGACTGGGGCAACGTTACCATAACGCACAGCCA reads -0.557; that for GCATATAGGTAATACAAGGAGAAAGTCCGATTGT, -0.177.
TCGAGTAGGTTAGTGGCATTCAGAATGGCGTCGA yielded a PBM binding z-score of -0.261.
As for ACTATTCGTTGAGACGAGGGCAACCGATAGGTTG, the PBM binding z-score worked out at 0.454.

Values taken from the supplement of paper PMC6555819.
